High-throughput results as filed in PubChem.
A selection: hits, their analogues and other compounds. The true share with any hit is near 0.98%.
cardiac RTF act: cardiac RTF calcium sensitization. 340,000 compounds, 0.24% hits. P19429+P45379. IANBD-labeled TnC RTF fluorescence at EC20 calcium; 0% EC20 calcium, 100% full calcium. AID 493008. activation, % at 7.2 µM;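 active = activation above the mean over all tested compounds plus 3 SD, cut at about 30% in these data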;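 also: rise in fluorescence read as greater calcium sensitivity of cardiac thin filaments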
Keap1 Nrf2 FP: inhibitors of human Keap1-Nrf2 protein-protein interaction | inhibition, % at 9.4 µM | Keap1 Kelch-Nrf2 peptide fluorescence polarization, 1536-well | Q14145 | 340,000 compounds, 0.15% hits; in the data active = inhibition above about 12%;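 also: human Keap1 Kelch domain with fluorescein labeled Nrf2 9mer peptide probe; 0% = neutral control wells and 100% = peptide positive control; higher means more block of Keap1 binding to Nrf2 peptide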
EBV gp42 inh: inhibitors of Epstein-Barr virus glycoprotein 42. Fluorescence polarization binding assay, mP read-out. inhibition, % (tested at 21.74 µM). 220,000 compounds, 0.42% hits. AID 1085; in the data active = inhibition above about 50%
Cardiac RTF inh: cardiac RTF calcium desensitization; P19429+P45379; IANBD-labeled cardiac RTF, Ca2+ fluorescence; inhibition, % at 7.15 µM; 340,000 compounds, 0.12% hits;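 active = inhibition above the mean inhibition of all tested compounds plus 3 SD, cut at about 17% in these data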;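 also: assay run at fixed EC70 calcium of 1.6 mM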
C-LANA FP: blocks KSHV LANA C-terminal domain binding to DNA; MBP-C-LANA/FAM-LBS DNA binding, fluorescence polarization; inhibition, % at 9 µM; 340,000 compounds, 0.078% hits; AID 504423;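 active = highest replicate inhibition at or above 60% at 9 µM, even if other replicates fall short; inactive = all replicates below 60% inhibition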;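 also: 0% = neutral control wells and 100% = 4 µM acridine orange control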
eLon inh: inhibitors of E. coli Lon protease; P0A9M0; purified E. coli Lon protease, fluorescence polarization; AID 602123; 360,000 compounds, 0.42% hits; inhibition, % at 7.94 µM; in the data active = inhibition above about 13%, passing the limit was not always enough;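 also: 0% = enzyme with probe and DMSO and 100% = no enzyme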
Target sequence (P0A9M0 whole entry, looked up): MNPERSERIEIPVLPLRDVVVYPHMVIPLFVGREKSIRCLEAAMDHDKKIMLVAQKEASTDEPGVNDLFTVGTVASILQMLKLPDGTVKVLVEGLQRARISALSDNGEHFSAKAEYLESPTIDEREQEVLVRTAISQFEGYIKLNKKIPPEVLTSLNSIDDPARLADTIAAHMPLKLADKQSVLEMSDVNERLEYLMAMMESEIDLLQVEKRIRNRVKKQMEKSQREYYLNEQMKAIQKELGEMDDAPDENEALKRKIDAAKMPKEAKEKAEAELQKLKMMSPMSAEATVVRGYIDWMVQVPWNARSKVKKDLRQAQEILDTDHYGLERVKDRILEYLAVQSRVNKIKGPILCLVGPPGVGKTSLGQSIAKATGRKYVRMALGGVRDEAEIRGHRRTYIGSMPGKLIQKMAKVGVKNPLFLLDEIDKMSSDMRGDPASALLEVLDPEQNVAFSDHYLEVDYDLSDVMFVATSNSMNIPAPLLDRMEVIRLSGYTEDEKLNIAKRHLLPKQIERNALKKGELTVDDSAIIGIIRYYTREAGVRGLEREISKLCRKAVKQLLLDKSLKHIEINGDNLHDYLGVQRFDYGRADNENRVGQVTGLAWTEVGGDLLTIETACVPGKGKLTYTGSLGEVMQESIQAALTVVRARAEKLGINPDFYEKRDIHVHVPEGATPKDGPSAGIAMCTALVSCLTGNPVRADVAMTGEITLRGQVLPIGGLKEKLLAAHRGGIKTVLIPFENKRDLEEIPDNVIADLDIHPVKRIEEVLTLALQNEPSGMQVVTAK
E coli Lon conf: confirmation of E. coli Lon protease inhibitors | shares compounds with eLon inh | purified E. coli Lon, fluorescence polarization | inhibition, % at 7.94 µM | 1,400 compounds, 31% hits | AID 602230; in the data active = inhibition above about 16%;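 also: 0% = enzyme with probe and DMSO and 100% = no enzyme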
The depositor's hits bear a star; i = inactive; ? = inconclusive; . = no result shown; + = active, no number.

SMILES	cardiac RTF act	Keap1 Nrf2 FP	EBV gp42 inh	Cardiac RTF inh	C-LANA FP	eLon inh	E coli Lon conf
O=c1c2cc(Br)cc(Br)c2oc2nc3n(c(=O)c12)CCCS3	.	.	-8.4	.	.	.	.
CC(C)(C)c1cc(OC(=O)C2CCCC2)ccc1O	-1.4	4.6	.	-0.6	0.1	-1.6	.
CCCn1c(=S)[nH]c2cc(C(=O)N3CCN(C)CC3)ccc2c1=O	.	.	.	.	.	13.7*	1.9
Cc1nnc(N2C(=O)c3cccc4c([N+](=O)[O-])ccc(c34)C2=O)s1	12.4	-0.3	.	-12.1	0.6	15.1*	13.3
CCOc1c2ccccc2nn1CCOC	-6.3	-4.3	.	-6.3	1.9	-14.2	.
COc1cccc(F)c1C(=O)NC(=O)Nc1ccc2nc(C)oc2c1	44.6*	2.8	27.4	-75.3	22.4	110.0*	-8.8
COc1ccc(OC)c(N2C(=NC(=O)C3CCCCC3)SC3CS(=O)(=O)CC32)c1 (configuration not stated)	-2.7	-3.3	.	-5.9	0.8	-7.4	.
Nc1ccc2nc3c(=O)n(CCc4ccccc4)c(=O)[nH]c3nc2c1	.	.	173.5*	.	.	190.6*	132.3*
COC(=O)c1cc(C(=O)c2ccccc2)n2c(=O)/c(=C\N(C)C)sc12	.	.	-14.1	.	.	.	.
CCn1cc(CN2CCC(n3nccc3NC(=O)C3CCCC3)CC2)c(C)n1	-2.4	0.9	.	2.9	0.0	-3.7	.
N#C/C(=C\c1ccc(OCc2ccccc2)cc1)C(=O)Nc1nc2c(s1)CCN(Cc1ccccc1)C2	0.3	-4.6	-179.4	9.5	0.7	-12.8	.
O=C(NC12CC3CC(CC(C3)C1)C2)c1cnccn1	0.6	2.2	13.6	-6.1	7.4	15.1*	-22.5
CCN(C(=O)CSc1nc2cc(C(=O)O)ccc2c(=O)n1-c1ccccc1F)C1CCS(=O)(=O)C1 (configuration not stated)	-2.7	0.9	.	-9.8	1.5	4.4	.
Cc1c(C=O)c2ccccn2c1C(=O)c1cccs1	15.8	3.9	34.8	-6.1	13.4	31.1*	22.0*
COCCN(Cc1ccc(F)cc1)C(=O)c1cc2ccccc2oc1=O	-1.3	-2.5	.	-1.2	-2.8	0.3	.
COc1cccc(C2=CC(=O)CC(C)(C)C2=O)c1	.	.	.	.	.	11.8*	-13.2
O=C(Nc1ccc(N2CCOCC2)cc1)Nc1ccc2nc(-c3ccco3)c(-c3ccco3)nc2c1	-0.9	3.0	-8.9	-6.2	0.8	2.5	.
CCOc1ccc(N=Cc2ccc(N(C)C)cc2)c(O)c1	.	.	.	.	.	125.7*	78.2*
COc1ccc(S(=O)(=O)Nc2cccc3c2O[C@H](CN(C)C(=O)Nc2c(C)noc2C)[C@@H](C)CN([C@H](C)CO)C3=O)cc1	-9.2	-2.6	.	0.1	0.1	-11.2	.
C=CCNC(=O)/C(C#N)=C/c1ccccc1[N+](=O)[O-]	4.7	-6.5	22.4	-15.7	-0.6	23.4*	18.9*
O=C(O)CC(SCC(=O)Nc1ccc(S(=O)(=O)N2CCCC2)cc1)C(=O)O (configuration not stated)	12.0	-8.7	-11.4	-4.2	-0.3	17.4*	0.3
N#C/C(=C\c1ccc(N2CCOCC2)o1)C(=O)Nc1ccc(O)cc1	.	-221.6	-302.3	.	-63.5	i	.
COc1ccc(N(CC(=O)Nc2ccc(S(=O)(=O)N3CCOCC3)cc2)S(C)(=O)=O)cc1OC	.	.	.	.	.	16.1*	6.2
CC(C)(C)c1ccc(C(=O)N2CCC2(C)C(=O)NCc2cccc3ccccc23)cc1 (configuration not stated)	.	.	.	.	.	-27.1	.
COc1c(Cl)cc(C(=O)NN)cc1Cl	7.5	-5.2	2.9	-13.0	0.2	4.7	.
SMILES	cardiac RTF act	Keap1 Nrf2 FP	EBV gp42 inh	Cardiac RTF inh	C-LANA FP	eLon inh	E coli Lon conf
COc1ccccc1CN1CC(C(=O)NCc2cc(C(C)C)no2)CCC1=O (configuration not stated)	-3.4	-1.3	.	-5.0	0.4	-14.8	.
COc1ccc(C2C=C(c3ccc(C)cc3)Nc3ncnn32)cc1 (configuration not stated)	-0.4	0.2	38.4	-12.7	3.1	-0.3	.
O=C(CSc1nc2ccccc2s1)NC1CCCC1	3.3	-3.9	-18.1	2.7	0.3	22.8*	3.1
Cc1onc(-c2c(Cl)cccc2Cl)c1C(=O)N=C(N)N1CCCC1	8.9	1.5	1.1	-10.2	-0.3	32.9*	0.5
Cc1ccc(C(=O)CCC(=O)NNC(=O)c2ccccc2O)cc1	-3.9	3.2	.	1.0	0.8	-2.3	.
Cc1ccccc1OCCNc1cc(N2CCCCC2)ccc1[N+](=O)[O-]	5.9	-3.5	3.1	-3.1	0.9	14.9*	8.2
CNC(=O)c1c[nH]c2ccc(S(=O)(=O)Nc3cccc(SC)c3)cc2c1=O	-2.3	-3.4	.	-1.8	5.7	9.2	.
CCOc1ccccc1OCCC(=O)N1CCN(S(=O)(=O)c2ccccc2[N+](=O)[O-])CC1	-1.7	-4.0	.	-4.5	-3.7	1.6	.
CC(C)(C)c1ccc(CC(=O)N2CCC2(C)C(=O)Nc2cccc3cccnc23)cc1 (configuration not stated)	.	.	.	.	.	3.2	.
C[C@H]1CN([C@@H](C)CO)C(=O)CCCn2nncc2CO[C@H]1CN(C)S(=O)(=O)c1cccc(F)c1	.	.	.	.	.	13.0*	-13.8
O=C(C1CC(=O)N(c2ccc(F)cc2)C1)N1CCCCC1 (configuration not stated)	-5.2	-2.3	.	10.8	-1.4	-9.2	.
O=C(O)c1ccc(N2C(=O)CSC2=S)cc1	4.3	-2.1	.	-0.1	0.4	-2.9	.
CCN1CCN(C(CNS(=O)(=O)c2ccccc2)c2cccnc2)CC1 (configuration not stated)	0.4	-6.3	.	-0.1	-0.7	18.7*	-6.5
CCOC(=O)c1cc(OC)c2cccc(CN3CCC(C)(C(=O)NCCOC)C3)c2c1 (configuration not stated)	.	.	.	.	.	96.8*	45.6*
COc1ccccc1-n1c(SCC(=O)NC2CCS(=O)(=O)C2)nc2ccccc2c1=O (configuration not stated)	-4.7	-0.1	.	2.0	2.0	18.7*	2.1
O=C1c2cccc3c([N+](=O)[O-])ccc(c23)C(=O)N1Cc1cccnc1	19.9	?	122.6*	-17.5	1.6	50.9*	74.7*
CCOc1cc(N2CCOCC2)c(OCC)cc1NC(=O)COC(=O)c1ccc(Cl)nc1	5.6	-0.8	.	-0.5	-3.5	7.1	.
CC(C)CN(C(=O)CSc1nnc(C2CC2)n1-c1ccccc1)C1CCS(=O)(=O)C1 (configuration not stated)	-4.9	-0.5	.	-0.8	-2.4	55.9*	54.9*
Cc1ccnc(N2C(=O)c3cccc4c([N+](=O)[O-])ccc(c34)C2=O)c1	16.4	-3.7	66.8*	-29.2	1.1	53.2*	64.2*
CCC(NC(=O)c1cc(COc2ccc(F)cc2Cl)on1)c1ccncc1 (configuration not stated)	-1.9	-3.4	.	1.1	0.5	-5.7	.
